Shown are actives, neighbours in structure and some others; about 1.3% of the full set was active somewhere.
SRC1 inh: SRC1 coactivator transcriptional activity inhibitors, primary screen, cell-based, luminescence; Nuclear receptor coactivator 1 (Homo sapiens), Q15788; HEK293 GAL4-SRC1 luciferase reporter; inhibition, % at 3.6 µM; 0.12% of 360,000 active;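 active = inhibition above the campaign mean plus 3 SD, with each screening campaign given its own cutoff, cut at about 60% in these data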;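 also: 0% = DMSO treated cells and 100% = gossypol at 36 µM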
NR2F2 inh: NR2F2 transcriptional activity inhibitors, primary screen, cell-based, luciferase reporter, HEK293T, luminescence. inhibition, % at 8.6 µM. HEK293T NGFI-A luciferase reporter. 0.7% of 370,000 active. COUP transcription factor 2 (Homo sapiens), P24468;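 active = inhibition above a per-plate cutoff, mean inhibition of test wells between control levels plus 3 SD, cut at about 38% in these data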;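 also: cells cotransfected with COUP-TFII expression vector driving the NGFI-A reporter; 0% = median of COUP-TF2 test wells and 100% = reporter-only cells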
Gli-Sufu antag: Gli-Sufu pathway antagonists, primary screen, luciferase luminescence, Sufu-KO-LIGHT cells, uHTS; Sufu-KO-LIGHT fibroblasts, Gli luciferase reporter luminescence; inhibition, % at 5 µM; 0.74% of 340,000 active; AID 588413, 2011;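 active = inhibition above about 55%, limit read from the data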;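 also: 0% = DMSO-treated cells and 100% = wells with medium but no cells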
NR5A2 inv ag: LRH-1 (NR5A2) inverse agonists, primary screen, cell-based, luminescence, HEK293T, StAR-luciferase reporter | LRH-1 transfected, 24 h | 0.13% of 360,000 active | Nuclear receptor subfamily 5 group A member 2 (Homo sapiens), O00482 | inhibition, % at 3.6 µM;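 active = inhibition above the mean inhibition of all tested compounds plus 3 SD, cut at about 73% in these data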;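 also: 0% = DMSO wells and 100% = reporter-only cells lacking LRH-1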
Target sequence (O00482 whole entry, looked up): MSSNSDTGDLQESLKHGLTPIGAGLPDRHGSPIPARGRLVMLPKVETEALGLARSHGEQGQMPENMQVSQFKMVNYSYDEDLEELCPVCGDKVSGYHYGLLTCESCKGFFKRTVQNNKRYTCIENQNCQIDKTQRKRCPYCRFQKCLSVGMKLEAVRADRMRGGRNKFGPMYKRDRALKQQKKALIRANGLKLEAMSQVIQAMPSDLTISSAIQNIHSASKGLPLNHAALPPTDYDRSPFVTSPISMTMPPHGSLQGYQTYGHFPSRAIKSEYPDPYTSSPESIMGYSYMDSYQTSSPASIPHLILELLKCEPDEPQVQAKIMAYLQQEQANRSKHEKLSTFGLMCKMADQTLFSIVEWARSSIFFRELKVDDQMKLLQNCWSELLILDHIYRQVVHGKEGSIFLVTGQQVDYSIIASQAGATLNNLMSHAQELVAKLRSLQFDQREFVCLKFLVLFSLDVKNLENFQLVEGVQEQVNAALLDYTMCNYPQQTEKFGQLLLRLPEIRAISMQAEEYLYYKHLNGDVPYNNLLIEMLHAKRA
NCOA2 inhibitor: inhibition of GAL4-SRC2 driven luciferase reporter, primary screen, SRC2 inhibitor project, cell-based, luminescence | Nuclear receptor coactivator 2 (Homo sapiens), Q15596 | HEK293 GAL4-SRC2 luciferase reporter | inhibition, % at 9 µM | AID 651957, 2012 | 0.17% of 370,000 active;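 active = inhibition above the mean inhibition of all tested compounds plus 3 SD, set per campaign, cut at about 52% in these data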;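 also: 0% = DMSO treated cells and 100% = cells given Gossypol at 36 µM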
NCOA3 inh: SRC3 coactivator transcriptional activity inhibitors, primary screen, cell-based, luminescence; Nuclear receptor coactivator 3 (Homo sapiens), Q9Y6Q9; inhibition, % at 3.6 µM; 0.17% of 360,000 active; HEK293 GAL4-SRC3 luciferase reporter;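 active = inhibition above a per-campaign cutoff, the mean of all compounds plus 3 SD, cut at about 60% in these data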;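 also: 0% = DMSO-treated cells and 100% = gossypol-treated cells at 36 µM; higher means less SRC3-driven luciferase light from the GAL4 reporter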
Gal4-VP16 ctr: Gal4-VP16 luciferase reporter inhibitors, counter-screen for COUP-TFII antagonist project, cell-based, luminescence, HEK293; shares compounds with NR2F2 inh; inhibition, % at 8.5 µM; 25% of 2,500 active; in the data active = inhibition above about 13%
COUP-TFII conf: NR2F2 transcriptional activity inhibitors, confirmation, cell-based, luciferase reporter, HEK293, triplicate; shares compounds with NR2F2 inh; HEK293 NGFI-A luciferase reporter, luminescence; inhibition, % at 8.5 µM; 45% of 2,500 active; AID 687008, 2013;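 active = mean inhibition over three repeats above a set limit taken from the earlier primary screen, cut at about 38% in these data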;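 also: 100% = cells given the luciferase reporter alone without the COUP-TF2 vector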
An asterisk follows results filed as active.

CC(=O)c1ccc(N2CCN(C(=S)Nc3ccc(Oc4ccccc4)cc3)CC2)cc1 was read as SRC1 inh 14, NR2F2 inh 69*, Gli-Sufu antag 15, NR5A2 inv ag 13, NCOA2 inhibitor 1, NCOA3 inh 23, Gal4-VP16 ctr 0 and COUP-TFII conf 56*.
For COc1cccc(Oc2ccc(S(=O)(=O)N3CCOCC3)cc2[N+](=O)[O-])c1 the results were SRC1 inh -7, NR2F2 inh 44*, Gli-Sufu antag 10, NR5A2 inv ag -4, NCOA2 inhibitor -6, NCOA3 inh 3, Gal4-VP16 ctr -9 and COUP-TFII conf 0.
Screening Cc1ccc(S(=O)(=O)N2CCCC(C(=O)NCc3ccco3)C2)cc1 (stereo not drawn) returned NR2F2 inh 5 and NCOA2 inhibitor 6.
COc1ccccc1N1CCN(Cc2ccc(OC)c(OC)c2OC)CC1 was read as SRC1 inh -7, NR2F2 inh 3, Gli-Sufu antag 13, NR5A2 inv ag 13, NCOA2 inhibitor 12 and NCOA3 inh 11.
Screening O=[N+]([O-])c1ccc(NN=Cc2ccc(O)cc2O)nc1 returned SRC1 inh -45, NR2F2 inh -69, Gli-Sufu antag -11, NR5A2 inv ag -4, NCOA2 inhibitor -15 and NCOA3 inh -7.
O=C(Nc1cccc(C(F)(F)F)c1)c1ccc2sc([C@H]3C[C@H](O)[C@@H](CO)O3)nc2c1 was read as SRC1 inh 15, NR2F2 inh 58*, NR5A2 inv ag 12, NCOA2 inhibitor -7, NCOA3 inh 13, Gal4-VP16 ctr 3 and COUP-TFII conf 24.
Screening NC(=O)c1ncn([C@@H]2O[C@H](C(=O)Nc3ccc(C(=O)N4CCCCC4)cc3)[C@@H](O)[C@H]2O)n1 returned NR2F2 inh 0 and NCOA2 inhibitor 12.
Screening O=C(CSCc1ccc(Cl)cc1Cl)Nc1ccc(O)cc1C(=O)O returned SRC1 inh -13, NR2F2 inh 22, Gli-Sufu antag -3, NR5A2 inv ag -15, NCOA2 inhibitor 13 and NCOA3 inh -23.
For CN(NC(=O)C(=O)NCc1ccco1)C(=O)NC1CCCCC1 the results were NR2F2 inh -23 and NCOA2 inhibitor 11.
Cc1ccc(-n2c(C)cc(/C=C3\SC(=O)NC3=O)c2C)cc1 was read as SRC1 inh -167, NR2F2 inh -3, Gli-Sufu antag -86, NR5A2 inv ag -113, NCOA2 inhibitor -4 and NCOA3 inh -94.
Nc1[nH]c(C(=O)c2ccc(Br)cc2)c(-c2ccc(Br)cc2)c1C(=O)NCc1cccc2ccccc12 was read as NR2F2 inh 4 and NCOA2 inhibitor -8.
Screening CCOc1cc(CNCc2ccncc2)cc(Br)c1OCc1ccccc1F returned SRC1 inh 0, NR2F2 inh 38*, Gli-Sufu antag 1, NR5A2 inv ag 30, NCOA2 inhibitor 13, NCOA3 inh 10, Gal4-VP16 ctr 11 and COUP-TFII conf 34.
`O=C1/C(=C/c2ccccc2)CN(C(=O)CCN2CCOCC2)C/C1=C\c1ccccc1` gave SRC1 inh -45, NR2F2 inh 57*, Gli-Sufu antag 6, NR5A2 inv ag 53, NCOA2 inhibitor 13, NCOA3 inh 13, Gal4-VP16 ctr 35* and COUP-TFII conf 26.
For CCCN(CCC)C1=CC(=[N+]2CCCC2)CC(C)(C)C1 the results were SRC1 inh 61*, NR2F2 inh 53*, Gli-Sufu antag 82*, NR5A2 inv ag 72, NCOA2 inhibitor 39, NCOA3 inh 55, Gal4-VP16 ctr 11 and COUP-TFII conf 43*.
Screening Cc1ccc(C(=O)N2CCN(c3ccc(F)cc3)CC2)cc1S(=O)(=O)N1CCCCC1 returned SRC1 inh -10, NR2F2 inh 49*, Gli-Sufu antag 25, NR5A2 inv ag 11, NCOA2 inhibitor 8, NCOA3 inh 30, Gal4-VP16 ctr -4 and COUP-TFII conf 26.
`O=C(C(=O)N1CCN(C(=O)c2ccccc2C(F)(F)F)CC1)c1cccc(C(F)(F)F)c1` gave NR2F2 inh -6 and NCOA2 inhibitor -27.
For Cc1ccc(/C=C/c2ccc(N(C)C)cc2)[n+](C)c1 the results were SRC1 inh 42, NR2F2 inh 65*, Gli-Sufu antag 85*, NR5A2 inv ag 59, NCOA2 inhibitor -15, NCOA3 inh 49, Gal4-VP16 ctr -6 and COUP-TFII conf 55*.
`Cn1c(=O)c2c(nc(NCc3ccc4c(c3)OCO4)n2Cc2ccccc2F)n(C)c1=O` gave SRC1 inh -23, NR2F2 inh 0, Gli-Sufu antag 42, NR5A2 inv ag 0, NCOA2 inhibitor -50 and NCOA3 inh -29.
Screening COc1cccc(OCc2cc(C(=O)N3CCC(c4ccncc4)CC3)no2)c1 returned SRC1 inh 3, NR2F2 inh 49*, Gli-Sufu antag -18, NR5A2 inv ag 6, NCOA2 inhibitor 18, NCOA3 inh 18, Gal4-VP16 ctr -2 and COUP-TFII conf 31.
`O=C(NCc1cccnc1)/C(=C/c1ccc(-c2cccc(C(F)(F)F)c2)o1)NC(=O)c1ccccc1` gave SRC1 inh 4, NR2F2 inh 11, Gli-Sufu antag -6, NR5A2 inv ag -4, NCOA2 inhibitor 5 and NCOA3 inh 17.
Cc1cc(C(=O)COC(=O)C2=COCCO2)c(C)n1-c1ccccc1 was read as SRC1 inh 54, NR2F2 inh 65*, Gli-Sufu antag -4, NR5A2 inv ag 55, NCOA2 inhibitor 39, NCOA3 inh 52, Gal4-VP16 ctr 16* and COUP-TFII conf 74*.
Screening Cc1ccc(-c2cc(C(=O)N/N=C/c3cccnc3)c3ccccc3n2)cc1C returned SRC1 inh -66, NR2F2 inh -11, Gli-Sufu antag -43, NR5A2 inv ag -58, NCOA2 inhibitor -23 and NCOA3 inh -65.
Screening CC(C)(C)c1ccc(/C=N/Nc2ccc(C(=O)O)cc2)cc1 returned SRC1 inh 48, NR2F2 inh 70*, Gli-Sufu antag -10, NR5A2 inv ag 57, NCOA2 inhibitor 26, NCOA3 inh 64*, Gal4-VP16 ctr -22 and COUP-TFII conf 69*.
For Cc1ccc(C)c(-c2nc3cc(N)ccc3o2)c1 the results were SRC1 inh -14, NR2F2 inh 42*, Gli-Sufu antag 12, NR5A2 inv ag -17, NCOA2 inhibitor 55*, NCOA3 inh -8, Gal4-VP16 ctr 1 and COUP-TFII conf -18.
